# Among all 310,000 compounds or so, about 14,000 (4.5%) showed an effect of 50% or more. Effects have a minus sign here. The sample as a whole holds a higher share of strong results than the screen did.
# Target: human ether-à-go-go-related gene (hERG) potassium channel (human, UniProt Q12809)
# Experiment: primary screen, population patch clamp on CHO cells stably expressing hERG; higher = less effect of the substance
# 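Also: peak tail current of the secondary pulse compared with the same well before compound.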
# Chain of human ether-à-go-go-related gene (hERG) potassium channel (Q12809 whole entry, looked up): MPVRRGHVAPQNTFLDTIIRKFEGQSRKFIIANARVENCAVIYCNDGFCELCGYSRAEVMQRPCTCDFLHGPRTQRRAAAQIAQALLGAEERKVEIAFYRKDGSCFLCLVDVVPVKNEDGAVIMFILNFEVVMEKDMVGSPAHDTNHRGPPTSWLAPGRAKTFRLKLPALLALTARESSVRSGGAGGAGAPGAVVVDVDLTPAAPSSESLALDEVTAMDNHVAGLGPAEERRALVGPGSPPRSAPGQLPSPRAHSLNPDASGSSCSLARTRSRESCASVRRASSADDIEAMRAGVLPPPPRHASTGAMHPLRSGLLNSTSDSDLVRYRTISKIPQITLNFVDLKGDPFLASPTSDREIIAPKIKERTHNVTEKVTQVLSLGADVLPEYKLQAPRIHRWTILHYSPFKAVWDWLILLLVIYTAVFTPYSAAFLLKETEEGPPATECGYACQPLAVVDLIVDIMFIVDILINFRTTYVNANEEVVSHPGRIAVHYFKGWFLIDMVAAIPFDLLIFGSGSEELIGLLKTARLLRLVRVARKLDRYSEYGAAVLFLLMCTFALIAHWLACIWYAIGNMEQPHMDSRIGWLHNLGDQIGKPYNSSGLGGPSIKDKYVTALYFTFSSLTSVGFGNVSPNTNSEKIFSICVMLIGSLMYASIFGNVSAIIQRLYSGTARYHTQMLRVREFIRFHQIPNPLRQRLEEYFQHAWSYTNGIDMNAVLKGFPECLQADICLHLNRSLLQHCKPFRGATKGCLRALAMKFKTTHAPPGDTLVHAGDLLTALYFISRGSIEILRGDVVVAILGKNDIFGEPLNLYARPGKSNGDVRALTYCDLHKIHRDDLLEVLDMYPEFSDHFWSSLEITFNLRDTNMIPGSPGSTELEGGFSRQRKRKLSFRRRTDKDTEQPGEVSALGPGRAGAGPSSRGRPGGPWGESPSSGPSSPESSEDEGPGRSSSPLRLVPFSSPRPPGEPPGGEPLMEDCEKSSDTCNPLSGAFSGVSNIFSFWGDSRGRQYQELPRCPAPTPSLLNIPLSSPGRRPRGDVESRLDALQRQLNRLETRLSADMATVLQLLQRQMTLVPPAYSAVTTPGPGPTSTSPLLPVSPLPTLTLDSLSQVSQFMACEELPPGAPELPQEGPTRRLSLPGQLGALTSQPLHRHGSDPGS
row,Compound,"hERG current change (%, negative = inhibition) at 10uM"
1,Cc1nc2c(c3c1[nH]c1ccccc13)C(=O)CC(C)(C)C2,-0.41%
2,CC(C)CNC(=S)N(CCN(C)C)Cc1cc2cc3c(cc2[nH]c1=O)OCO3,0.354%
3,Cc1cccn2c(=O)c(/C=C(\C#N)S(=O)(=O)c3ccccc3)c(N3CCN(Cc4ccccc4)CC3)nc12,-4.68%
4,COc1cccc(NC(=O)[C@@H]2CCCN2S(=O)(=O)c2cccc3cccnc23)c1,-5.87%
5,CN1CCN(CCCNC(=O)c2ccc3c(=O)n(CCc4ccccc4)c(=O)[nH]c3c2)CC1,15.3%
6,c1cncc(CSc2nnc3ccc(-c4ccncc4)nn23)c1,-26.7%
7,COc1cc(C)ccc1OCCOCCN(C)Cc1ccccc1.O=C(O)C(=O)O,-32.8%
8,Cc1ccccc1SCC(=O)Nc1cc(C(F)(F)F)ccc1N1CCOCC1,-1.77%
9,S=C(c1ccc(-c2cccc(Cl)c2)o1)N1CCOCC1,2.46%
10,CCN1CCN(Cc2ccc(NC(=O)c3cc(NC(=O)c4ccc5n[nH]nc5c4)cc(OC)c3)cc2C(F)(F)F)CC1,21.1%
11,COc1cc(NC(=O)CN2CCN(c3ccccc3F)CC2)c(C)cc1[N+](=O)[O-],28.2%
12,CCN(CC)CC(=O)Nc1ccc(Cl)cc1C(=O)c1ccccc1,-21.2%
13,CCc1ccccc1NC(=O)CSc1n[nH]c(C)c1[N+](=O)[O-],-8.12%
14,NC(=O)CN1CCN(S(=O)(=O)c2ccc(Br)cc2)CC1,22.4%
15,COc1ccc(CNc2ccc(S(N)(=O)=O)cc2)cc1,-52.6%
16,CC(C)CCn1c(=O)c2ccccc2n2c(=S)[nH]nc12,18.2%
17,COc1ccc(OC)c(NC(=O)CSc2nc3ccccc3c(=O)n2CCNC(C)=O)c1,-2.83%
18,CCC1CCCCN1C(=O)CSc1nc(N)c(NC(=O)c2ccc(OC)c(OC)c2)c(=O)[nH]1 (centres unmarked),4.63%
19,COC(=O)c1cn(CC(=O)Nc2ccc(OC)cc2)c2ccccc12,8.2%
20,CCOC(=O)c1cc(C)sc1NC(=O)CSc1nccn1C,-19.9%
21,CC1CC(C)CN(CCC(=O)Nc2ccc(Br)cc2)C1.Cl (centres unmarked),-53.5%
22,O=C1Nc2ccc(Br)cc2/C1=C/C(=O)c1ccc2c(c1)OCO2,9.53%
23,COc1ccc(C2CN(C)CC2C(=O)c2ccc(C)cc2)cc1Cl (centres unmarked),-63%
24,CCc1ccc(C(=O)COC(=O)c2ccco2)cc1,9.18%

row,Compound,"hERG current change (%, negative = inhibition) at 10uM"
1,Cc1nc(NC(=O)c2cccnc2Cl)sc1C,4.14%
2,CCN1CCCC1CNC(=O)c1cc2c(OC)c(OC)c(OC)cc2[nH]1 (centres unmarked),23.2%
3,CNC(=O)NC(=O)COC(=O)CCCOc1ccc(OC)cc1,20.5%
4,O=C1c2ccccc2NC(c2ccc(O)cc2)N1Cc1ccco1 (centres unmarked),-24.3%
5,O=c1[nH]c(=O)n(Cc2ccccc2)c(O)c1/C=N/Nc1c(F)c(F)c(F)c(F)c1F,3.83%
6,O=C(Nc1cccc(Cl)c1)C1CCCCC1,-9.14%
7,Cc1cccn2c(=O)c(/C=C(\C#N)S(=O)(=O)c3ccccc3)c(N3CCN(c4ccccc4)CC3)nc12,9.12%
8,COc1cc(NC(=O)CN2CCN(S(=O)(=O)/C=C/c3ccccc3)CC2)cc(OC)c1OC,-14.8%
9,COc1ccccc1C(=O)C1CCCN(C(=O)c2ccccn2)C1 (centres unmarked),12.4%
10,O=C(CCc1nc(-c2ccccc2Cl)no1)NCCc1ccccc1,7.08%
11,O=C(NC1CCS(=O)(=O)C1)/C(=C\c1ccc(F)cc1)NC(=O)c1ccccc1 (centres unmarked),-34.7%
12,COc1cccc(C(=O)NC2CC3CCCC(C2)N3CC(=O)Nc2ccccc2C(F)(F)F)c1 (centres unmarked),15.8%
13,Cc1ccc(NCC(=O)N=Nc2c(O)[nH]c3ccc([N+](=O)[O-])cc23)cc1,-5.06%
14,O=c1[nH]c(C2CCN(S(=O)(=O)c3ccc(F)cc3)CC2)nc2c1nnn2Cc1ccc2c(c1)OCCO2,11.1%
15,O=C(CSc1nnnn1-c1ccc(Cl)cc1)NNC(=O)c1ccc([N+](=O)[O-])cc1,-23.2%
16,Cc1ccc(C2=NN3C(C(=O)c4ccccc4)Oc4ccccc4C3C2)cc1 (centres unmarked),0.487%
17,COc1ccc(C(c2nnnn2CCc2ccccc2)N2CCN(C3CCCC3)CC2)cc1.Cl (centres unmarked),-68%
18,Cc1onc(-c2ccccc2)c1NC(=O)N(CCC#N)Cc1ccccc1,3.65%
19,Cc1cc(C)c2nc(-c3ccccn3)cc(C(=O)Nc3ccc(S(=O)(=O)Nc4onc(C)c4C)cc3)c2c1,-2.33%
20,COc1cccc(-c2cccc(NC(=O)C3CCN(Cc4nccs4)CC3)c2)c1,-37.1%
21,O=c1[nH]nc(-c2ccc(F)cc2)cc1Cc1ccccc1,3.89%
22,O=C(NCc1ccco1)C1CCC(N2C(=O)c3ccccc3C2=O)CC1 (centres unmarked),1.59%
23,CC(C)(C)C1CCC(=NOC(=O)c2ccc(F)cc2)CC1 (centres unmarked),15.7%
24,CCN1CCN(c2ccc(S(=O)(=O)N3CCCCC3)cc2NC(=O)/C=C/c2cc(OC)ccc2OC)CC1,-52.7%

row,Compound,"hERG current change (%, negative = inhibition) at 10uM"
1,O=C1NC2(CCCCCC2)C(=O)N1Cc1ccc(Br)cc1,4.06%
2,O=C(NCc1nc2ccccc2[nH]1)C1=C[C@@H](c2csc3ccccc23)C[C@@H](OCCCCO)O1,-29.6%
3,CCc1ccc(-c2nc(CN3CCC(C(=O)NCCc4ccc(OC)c(OC)c4)CC3)c(C)o2)cc1,-76.2%
4,CNC(=O)c1cc2cc(Br)ccc2s1,10.1%
5,COc1ccc(C(=O)NCC(=O)NCC2(N(C)C)CCCCC2)cc1OC,3.45%
6,CCN1CCN(C(c2cccnc2)c2c(NC(=O)c3ccco3)sc(C)c2C)CC1 (centres unmarked),-58.4%
7,O=C(CCC1CCCCC1)Nc1ccccc1O,3.23%
8,CCOC(=O)[C@@H](CCc1ccccc1)N[C@H](C)C(=O)N1[C@H](C(=O)O)C[C@@H]2CCC[C@@H]21,15.9%
9,CCc1cc(C(=O)N2CCCC(CNC(=O)c3ccc(-c4ccccc4)cc3)C2)no1 (centres unmarked),-58.1%
10,CN(C)C1(CNC(=O)C2CCN(S(=O)(=O)c3c(Cl)cccc3Cl)CC2)CCCCC1,-67.5%
11,COc1ccc(Cl)cc1N(CC(=O)NC1CC1)S(=O)(=O)c1ccc(C)c([N+](=O)[O-])c1,11.9%
12,O=C1C=C(NCc2ccc3c(c2)OCO3)CC(c2ccccc2)C1 (centres unmarked),-76.9%
13,Cc1ccc(C(OCC(O)CN2CCCCC2CO)c2ccccc2)cc1 (centres unmarked),-62.8%
14,Cc1ccc(S(=O)(=O)n2nc(OC(=O)c3ccccc3F)cc2N)cc1,9.49%
15,N#CC1(NC(=O)CSc2nc3ccccc3s2)CCCCC1,-15.7%
16,COc1ccccc1C(CCN(Cc1cccs1)C(C)=O)c1ccco1 (centres unmarked),-2.93%
17,COCCCNC(=S)N1CCN(C(c2ccccc2)c2ccccc2)CC1,5.04%
18,Cc1ccc(S(=O)(=O)NCC(c2cccnc2)N2CCOCC2)cc1 (centres unmarked),5.12%
19,CCN(CC)CCCNC(=O)C1CCC(=O)N(c2ccc(OC)cc2)C1c1ccc(F)cc1 (centres unmarked),1.14%
20,O=C(NCCC(=O)N(Cc1ccco1)Cc1cccs1)c1ccc(Br)cc1,-58.7%
21,O=C(c1cc2cc(Br)ccc2[nH]1)N1CCc2ccccc21,14%
22,O=C(CNC(=S)N(CCCN1CCOCC1)Cc1cccs1)N1CCCCCC1,-41.4%
23,Cc1c(C(N)=O)sc(N)c1C(=O)OC(C)C,9.72%
24,CCOC(=O)C1(Cc2ccccc2C(F)(F)F)CCN(CCCn2cccn2)CC1,-82.1%

row,Compound,"hERG current change (%, negative = inhibition) at 10uM"
1,Cc1ccc(NC(=O)CSc2nc3ccccc3c3nc(CCn4cncc4C)nn23)c(C)c1,2.77%
2,O=C(CCN1C(=O)c2ccccc2S1(=O)=O)N1CCN(c2ccc(F)cc2)CC1,-61.9%
3,C/C(=N\N1CCCCC1)c1c(O)[nH]c(=O)[nH]c1=O,-11%
4,CCOC(=O)C(C)On1c(SC(C)C(=O)OCC)nc2ccccc2c1=O (centres unmarked),-53.5%
5,CC[C@@H]1C(=O)OC[C@@H]1CC1=CN=C[NH+]1C.O=[N+]([O-])[O-],15.7%
6,O=C(NCCCc1ccccc1)c1cc([N+](=O)[O-])ccc1Cl,-12.3%
7,Cl.NC(=NC1CCCCC1)c1ccc([N+](=O)[O-])cc1,-57.2%
8,O=C(CSc1ccc2nnc(-c3ccccn3)n2n1)NCc1ccco1,-63.1%
9,CCOCCn1c(CN2CCN(C(=O)c3ccco3)CC2)nc2c1c(=O)n(C)c(=O)n2C,-3.37%
10,COc1ccc(NC(=O)C/C(C)=N/NC(=O)C(=O)NC2CCCCC2)c(OC)c1,-8.46%
11,COc1ccc(OC)c(CCNC(=O)Cn2nc(C)c3c(C)n(-c4ccc(C)cc4)nc3c2=O)c1,-59%
12,O=C(O)c1cc(-c2ccc3c(c2)OCO3)nc2ccc(Br)cc12,9.07%
13,Cc1ccc(S(=O)(=O)N(CC(=O)NCc2cccnc2)c2ccc(F)cc2)cc1,-61.2%
14,Oc1ccc(-c2csc(-c3c[nH]c4ccccc34)n2)c(O)c1,5.01%
15,Cc1cc(=O)n2nc(N3CCC(C(=O)N4CCN(c5ccccc5)CC4)CC3)sc2n1,-11.9%
16,COc1ccc(CN2CCN(Cc3ccc4ccccc4c3)CC2)cc1OC.O=C(O)C(=O)O,-67%
17,Nc1c(-c2cccc(Cl)c2)cnn1-c1ccccc1,-60.3%
18,CC(=O)NNC(=O)CN1C(=O)CN=C(c2ccccc2)c2cc(Br)ccc21,13.1%
19,COc1cc(-c2nn3c(-c4cccc(C)c4)nnc3s2)cc(OC)c1OC,13.1%
20,O=C(O)/C=C/C(=O)c1ccc(O)cc1,2.05%
21,Cc1cc(C(=O)Nc2ccccc2C)n(-c2ccccc2)n1,16.5%
22,CN1C(=O)c2cccc3c(Br)ccc(c23)C1=O,-16.2%
23,CC1=C/C(=N\OS(=O)(=O)c2ccccc2)C(C)=CC1=O,-9.37%
